Assay outcomes from PubChem.
FBW7 act: activators of human E3 ligase FBW7 | actives 0.13% (n = 650,000) | AID 1259310 | AlphaScreen FBW7–phospho-cyclin E peptide binding, activator screen | Q969H0 | normalized activity (activation), % at 26.1 µM; in the data active = normalized activity above about 1.9%;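 also: purified mutant Fbw7 with reduced substrate affinity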
TEAD-YAP inh: TEAD-YAP interaction inhibition; actives 1.4% (n = 640,000); inhibition, % at 9.12 µM; HEK-TIYL cells, TEAD-Gal4/YAP UAS-luciferase luminescence; in the data active = inhibition above about 32%;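 also: 0% = median of test compound wells and 100% = reference inhibitor wells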
GPR151 ag: activates the human receptor GPR151. Q8TDV0. PathHunter beta-arrestin GPR151 cells, luminescence. activation, % at 11.2 µM. actives 1% (n = 650,000). AID 1508602; in the data active = activation above about 4.9%;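 also: 0% = median of compound wells and 100% = cells with positive control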
MITF inh: inhibitors of human MITF; O75030; AlphaScreen MITF homodimerization, bead proximity signal; inhibition, % at 2.6 µM; actives 0.91% (n = 650,000); AID 1259374; in the data active = inhibition above about 50%;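 also: 0% = vehicle wells with protein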
Target sequence (O75030 whole entry, looked up): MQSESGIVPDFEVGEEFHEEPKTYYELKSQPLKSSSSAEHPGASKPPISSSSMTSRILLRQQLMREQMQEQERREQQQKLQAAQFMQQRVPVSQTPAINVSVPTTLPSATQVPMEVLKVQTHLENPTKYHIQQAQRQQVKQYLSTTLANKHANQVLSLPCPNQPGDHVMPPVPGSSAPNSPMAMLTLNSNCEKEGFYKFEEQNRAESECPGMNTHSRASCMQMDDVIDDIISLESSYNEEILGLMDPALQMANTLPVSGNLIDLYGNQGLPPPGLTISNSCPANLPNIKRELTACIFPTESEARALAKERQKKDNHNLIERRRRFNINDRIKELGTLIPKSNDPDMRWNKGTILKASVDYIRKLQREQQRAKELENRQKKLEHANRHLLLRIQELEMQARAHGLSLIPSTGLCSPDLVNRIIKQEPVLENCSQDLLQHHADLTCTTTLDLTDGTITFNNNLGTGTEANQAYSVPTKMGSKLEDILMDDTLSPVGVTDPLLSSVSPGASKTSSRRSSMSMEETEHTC
* marks the source's active call; other numbers are inactive results. The list is not random: actives were taken first. Their share in the collection is about 3.5%.

SMILES	FBW7 act	TEAD-YAP inh	GPR151 ag	MITF inh
CC(C)(C)c1ccc(C(=O)Nc2ccc3c(c2)C(=O)N(CC(=O)O)C3=O)cc1	0	24	3	8
CCCc1cc(N2CCC(C(N)=O)CC2)n2cnnc2n1	0	-2	1	-6
Cc1ccccc1NC(=O)CCNS(=O)(=O)c1ccc(Br)s1	0	1	2	0
CCNC(=O)CNC(=O)COc1ccccc1	0	5	-1	9
Cc1nc(NCC2COc3ccccc3O2)c2c(C)c(C)sc2n1 (stereo not given)	0	47*	3	-12
COC(CNC(=O)CCNS(=O)(=O)c1ccc(Cl)cc1)OC	0	-2	-1	15
Cc1ccc(C(=O)Cn2c(C(=O)O)cc3ccccc32)cc1	0	4	1	-2
Cc1ccc(C)c(SCC(=O)Nc2ccc(S(=O)(=O)Nc3ncccn3)cc2)c1	0	-15	0	-9
Cc1ccc(Oc2ncnc3c2cnn3-c2ccccc2)cc1	0	51*	1	8
CCCN(CCC)CCCNC(=O)C1CCC(=O)N1C(C)C (stereo not given)	0	-10	1	0
CN1CCNC(=O)C1CC(=O)NCC1(c2ccccc2)CCCCC1 (stereo not given)	0	0	0	-15
NC(=O)C1CCN(CCC(=O)Nc2cccc(F)c2)CC1	0	6	0	9
CCOC(=O)c1cnc(N2CCOCC2)[nH]c1=O	0	-5	-1	5
CCOc1ccccc1C1NC(=O)NC(C)=C1C(=O)OCc1ccc2c(c1)OCO2 (stereo not given)	0	7	-1	19
Cc1cc(NC(=O)CSCC(=O)OCc2cc(=O)oc3ccc4ccccc4c23)no1	0	5	-1	6
CC1(c2ccccc2)CC(C)(C)N2C(=O)/C(=C3\SC(=O)NC3=O)c3cccc1c32 (stereo not given)	0	50*	0	3
CCOc1ccccc1NC(=O)CSc1nnc(-c2ccc(OC)cc2)n1-n1cccc1	0	41*	0	-7
c1ccc2[nH]c(CNc3nc(N4CCOCC4)nc4c3ncn4-c3ccsc3)nc2c1	0	88*	-1	18
Cc1nn(C)c(C)c1-c1nc(NC2CC2)c2ncn(-c3ccsc3)c2n1	0	40*	2	1
O=C(N/N=C/c1cc(Cl)ccc1O)c1ccc(F)cc1	0	67*	0	29
COC(=O)c1c(NC(=O)c2ccco2)sc2c1CC(C)(C)NC2(C)C	0	-2	1	8
OCCCNc1ccc2ncc(-c3ccc(Oc4ccccc4)cc3)n2n1	0	50*	1	10
Cc1ccc(OCc2cc(C(=O)N(C)CCC3CCOCC3)no2)cn1	0	39*	4	-1
NC(=O)c1c(NC(=O)c2nc3ccccc3s2)sc2c1CCCCC2	0	62*	-2	15
CN(C(=O)CCNC(=O)Cn1cnc2ccccc2c1=O)c1cccc(Cl)c1	0	12	-1	9
SMILES	FBW7 act	TEAD-YAP inh	GPR151 ag	MITF inh
Cc1cccc(NC(c2ccc(C(F)(F)F)cc2)c2ccc3cccnc3c2O)n1 (stereo not given)	-1	77*	-1	7
Nc1ccc(NC(=O)CN2CCCCC2)cc1	2.0*	6	0	2
COc1cccc(CNC(=O)c2c(C)nc3ccccn23)c1	1	9	1	14
COC(CNc1cc(-c2ccccn2)nc(-c2ccccc2)n1)OC	0	22	0	-2
Cn1c(SCC(=O)Nc2ccccn2)nc2ccccc21	0	-2	1	8
Cc1nc(N)sc1C(=O)N/N=C/c1c(Cl)ccc(Cl)c1Cl	2.5*	9	1	15
CN1CCN(/N=C/c2ccc(O)c(O)c2)CC1	0	8	2	79*
O=C(NNS(=O)(=O)c1ccc2ccccc2c1)c1ccc(Br)cc1	0	-6	1	4
COc1ccc(OC)c(C2C3=C(COC3=O)Nc3cc4c(cc32)OCO4)c1 (stereo not given)	1	55*	-1	-7
O=S(=O)(N/N=C1\CC(c2ccccc2)Oc2ccccc21)c1ccccc1 (stereo not given)	2.7*	16	2	-13
CCOc1cc(CN2CCN(S(=O)(=O)CC)CC2)ccc1OC	0	3	0	35
COc1ccccc1/C=C1\C(=O)ON=C1C	0	-2	2	71*
O=C(/C=C/Nc1ccccc1I)c1ccccn1	0	80*	-5	9
Cc1ccc(NC(=O)c2c(NC(=O)c3ccco3)sc3c2CCCCC3)cc1	0	3	0	-12
Cc1cnc(Nc2ccc(-n3ccnc3)cc2)nc1Nc1ccc2c(c1)OCO2	0	60*	-2	2
Cc1nc(C)c(C(=O)c2coc3ccc(O)cc23)o1	0	-28	0	11
COc1ccccc1-c1csc(NC(=O)c2cc([N+](=O)[O-])ccc2Cl)n1	0	34*	1	-3
CC(=O)Nc1ccc(S(=O)(=O)N2c3ccc(F)cc3CCC2C)cc1 (stereo not given)	0	46*	4	0
CCOC(=O)c1cnn(-c2ccccc2Cl)c1CNCc1csc(C)n1	0	4	4	-4
Clc1ccc2nc(-c3ccc4c(c3)OCO4)cn2c1	0	73*	-9	-16
Cc1cc(C)nc(N2NC(C(=O)O)C=CC2=O)n1 (stereo not given)	0	1	-1	0
Oc1cccc(Nc2nc(-c3ccncc3)cs2)c1	0	3	-1	6
COc1ccc(-c2cc(C(F)(F)F)nc(S(=O)(=O)CCCC(=O)Nc3ccc(F)cc3F)n2)cc1OC	0	-33	0	9
COc1cc(CN2CCN(c3ccc([N+](=O)[O-])cc3)CC2)cc([N+](=O)[O-])c1O	0	0	1	33
O=C1OC(c2cccc(F)c2)=N/C1=C\C=C\c1ccccc1	0	-4	0	11
N#CC1=C(N)N2CCCSC2=C(C#N)C1c1ccccc1 (stereo not given)	0	-5	1	2
OCCNc1ncnc2nc(N3CCN(Cc4ccc5c(c4)OCO5)CC3)[nH]c12	0	2	1	8
CN1C(=O)C(=Cc2ccco2)C(=O)N(C)C1=S	-1	6	-1	71*
COC(=O)c1sccc1NC(=O)c1cccc2c1SCCC2=O	0	10	-1	6
Cc1onc(-c2ccccc2)c1C(=O)Nc1sc2c(c1C#N)CCCC2	0	32*	-1	-20
